Assay results: PubChem BioAssay AID504339 (National Center for Advancing Translational Sciences (NCATS), 2011)
Out of some 390,000 compounds screened, about 17,000 (4.4%) were called active. Roughly 8% stayed inconclusive and do not appear here. What follows is part of a selection rich in actives, with near analogues and random picks from the rest. Unmarked numbers belong to inactive results. The call rests on the fitted dose curve; in most records, active means well fitted inhibition curve with a large enough effect; inconclusive means small, poorly fitted or top-dose-only effect; inactive means no such curve, though single readings can be large or run the other way.

Molecular target: Lysine-specific demethylase 4A (Homo sapiens) (UniProt O75164)
Assay: qHTS Assay for Inhibitors of JMJD2A-Tudor Domain; further: nearly all actives have a fitted effect of over 50% in size
Conditions: AlphaScreen JMJD2A-Tudor / H3K4me3 peptide binding; series mostly up to 114 µM; activity change, negative = inhibition: at the top concentration
On the % scale 0 is the no-effect control and ±100 the full control effect; potency means the concentration at half of the fitted maximal effect.

Chain of Lysine-specific demethylase 4A (Homo sapiens) (O75164 whole entry, looked up, the tested form may be a part): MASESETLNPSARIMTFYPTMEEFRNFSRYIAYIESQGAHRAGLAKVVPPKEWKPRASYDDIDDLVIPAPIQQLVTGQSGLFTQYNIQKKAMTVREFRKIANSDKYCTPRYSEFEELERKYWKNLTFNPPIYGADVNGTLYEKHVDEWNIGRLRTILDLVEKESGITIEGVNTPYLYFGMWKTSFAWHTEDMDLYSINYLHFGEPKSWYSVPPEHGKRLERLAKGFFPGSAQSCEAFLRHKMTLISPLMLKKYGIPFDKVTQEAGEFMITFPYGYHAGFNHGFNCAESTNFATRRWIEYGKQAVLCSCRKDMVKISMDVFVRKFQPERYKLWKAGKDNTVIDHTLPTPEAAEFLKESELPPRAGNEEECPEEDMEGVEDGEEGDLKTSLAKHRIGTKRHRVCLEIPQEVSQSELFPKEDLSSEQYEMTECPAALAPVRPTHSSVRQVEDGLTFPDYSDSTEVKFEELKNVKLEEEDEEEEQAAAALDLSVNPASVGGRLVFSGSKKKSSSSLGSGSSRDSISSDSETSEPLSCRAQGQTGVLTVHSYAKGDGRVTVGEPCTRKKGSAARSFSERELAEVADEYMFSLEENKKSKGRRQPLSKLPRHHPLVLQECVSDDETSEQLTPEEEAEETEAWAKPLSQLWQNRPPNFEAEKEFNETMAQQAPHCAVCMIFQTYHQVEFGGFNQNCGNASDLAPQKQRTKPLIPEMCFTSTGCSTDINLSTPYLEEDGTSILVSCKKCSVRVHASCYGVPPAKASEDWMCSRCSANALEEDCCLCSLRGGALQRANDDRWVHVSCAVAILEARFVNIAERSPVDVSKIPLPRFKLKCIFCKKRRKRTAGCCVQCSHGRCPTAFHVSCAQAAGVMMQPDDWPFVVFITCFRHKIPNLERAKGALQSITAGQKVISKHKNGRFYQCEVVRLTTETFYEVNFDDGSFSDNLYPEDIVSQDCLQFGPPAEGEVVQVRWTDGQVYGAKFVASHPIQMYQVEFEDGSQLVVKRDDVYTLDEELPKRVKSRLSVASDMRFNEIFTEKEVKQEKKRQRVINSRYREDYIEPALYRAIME

Structure (SMILES) | activity change, negative = inhibition [%] | Potency
CCOc1ccc(NC(=O)Nc2cc(C)on2)cc1 | -0.741 | –
COc1cccc(C(=O)NC2(C(F)(F)F)C(=O)Nc3c2c(=O)[nH]c(=O)n3-c2ccc(C)cc2)c1 (stereo not drawn) | -7.22 | –
O=C(CN1C(=O)S/C(=C\c2ccccc2F)C1=O)NCCCn1ccnc1 | -14.5 | –
Cc1ccc(NC(=O)Cn2cnc3nc4c(cc3c2=O)CCCC4)cc1Cl | 4.15 | –
O=S(=O)(c1ccccc1)N1CCc2ccccc21 | 11.8 | –
COc1ccccc1N1CCN(C2C(=O)c3ccccc3N2C(C)=O)CC1 (stereo not drawn) | -22.4 | –
COc1ccc(-c2c3c(=O)n(C)c(=O)n(C)c3c3c(C)nc4ccccc4n23)cc1 | -2.41 | –
CCN(Cc1ccccc1)Cc1c(O)ccc2c(=O)c(-c3ccc(Cl)cc3Cl)coc12 | 2.42 | –
Cc1ccc(NC(=O)C2CCN(S(=O)(=O)c3cc(-c4noc(C)n4)ccc3C)CC2)c(C)c1 | -6.67 | –
CCCNC(=O)C1CCC(Cn2c(=O)c3sccc3n(Cc3ccccc3F)c2=O)CC1 (stereo not drawn) | -1.33 | –
Cc1onc(C(=O)NN)c1-c1csc(COc2ccccc2)n1 | -5.43 | –
CCn1cc(C(=O)OCC(=O)Nc2cc(C)cc(C)c2)c(=O)c2ccc(C)nc21 | -10.6 | –
COc1ccc(C(=O)Nc2onc3c2CCCC3)cc1 | -17.7 | –
O=C(OCC#CCSc1nnc(-c2ccco2)o1)c1ccc(F)cc1 | 23.8 | –
Cc1ccc(Cl)cc1NC(=O)C(C)n1nnc2sc(-c3ccccc3)cc2c1=O (stereo not drawn) | – | 50.1 µM (active)
C[C@H](NC(=O)c1nc[nH]c1C(=O)NCC(=O)OC(C)(C)C)c1ccccc1 | -20 | –
Cc1cccc(N2CCN(C(=O)c3ccc4c(c3)CCN4S(=O)(=O)c3ccccc3)CC2)c1C | -19.8 | –
Cc1ccc(-n2nnnc2CNC(=O)c2ccccc2C)cc1C | -3.85 | –
O=C(COC(=O)c1ccc(F)cc1F)Nc1ncccn1 | – | 28.2 µM (active)
O=S(=O)(NCCc1ccccc1)c1ccccc1 | -11.6 | –
O=S(=O)(N/N=C\c1cccn1-c1ccccc1)c1ccc2ccccc2c1 | – | 50.1 µM (active)
Brc1ccccc1/C=N/Nc1nc2ccccc2o1 | -17.8 | –
Cc1cccc(NC(=O)Cn2c(=O)n(CCC(C)C)c(=O)c3cccnc32)c1 | -9.45 | –

Structure (SMILES) | activity change, negative = inhibition [%] | Potency
CCOc1ccc(CNC(=O)CCc2c(C)nn(-c3ccc(N4CCCCC4)nn3)c2C)cc1 | -24 | –
O=C(COc1ccccc1F)Nc1nc(-c2ccccn2)cs1 | – | 79.4 µM (active)
CN1C(=O)c2ccccc2Sc2ccc(NC(=O)Cc3ccc(Cl)cc3)cc21 | -28.3 | –
Cc1ccc(-c2cn3c(n2)sc2cc(C(=O)NCc4cccs4)ccc23)c(C)c1 | 68.4 | –
CCCCCCCCOC1OC(CO)C(O)C(O)C1NC(C)=O (stereo not drawn) | – | 79.4 µM (active)
C=CCOc1cccc(C2NC(=O)c3ccccc3O2)c1 (stereo not drawn) | -17.8 | –
COc1ccccc1C1=Nc2cccc3cccc(c23)N1 | – | 50.1 µM (active)
COc1ccc(N2CCN(c3ccc([N+](=O)[O-])cc3Cl)CC2)cc1 | -10.3 | –
COc1cc(NC(=O)CCn2nc(C)cc2C)cc(OC)c1OC | -5 | –
COc1cc(OC)cc(C(=O)Nc2cc3nn(-c4ccccc4)nc3cc2Cl)c1 | -5.6 | –
O=C(NCCc1ccc(Cl)cc1)c1cccc(N2CCCC2=O)c1 | -2.78 | –
O=C1CN(Cc2ccccc2)S(=O)(=O)c2ccccc21 | – | 79.4 µM (active)
O=c1c2cccnc2n(Cc2cccc(F)c2)c(=O)n1Cc1ccccc1Cl | 7.27 | –
CCCNC(=O)CCC(=O)N1Cc2ccccc2Oc2ncccc21 | -21 | –
Cc1ccc(S(=O)(=O)/N=S(\C)C(C)C)cc1 (stereo not drawn) | – | 50.1 µM (active)
COC(=O)c1cc(NC(=O)c2cnc(SC)nc2-c2ccccc2)cc(C(=O)OC)c1 | -3.53 | –
COc1cc(NC(=O)Cn2c(=O)n(Cc3ccco3)c(=O)c3oc4ccccc4c32)cc(OC)c1 | -12.1 | –
COc1ccc(NC(=O)CSc2nncc(=O)n2N)cc1OC | -11 | –
COC(=O)c1ccc(C2C(C(=O)Nc3ccccc3)=C(C)Nc3nc4ccccc4n32)cc1 (stereo not drawn) | -17.2 | –
COc1ccc(C2Nc3ccccc3C(=O)N2c2ccc(F)cc2)cc1Cn1nnc2ccccc21 (stereo not drawn) | 5.24 | –
CCCOc1ccccc1-c1nc(SCCC(=O)O)n[nH]1 | -21.8 | –
Cc1ccc(OCC(=O)Nc2ccc(OCc3cc(=O)n4c(C)csc4n3)cc2)cc1C | -23.8 | –
Cc1ccc(NC(=O)NNC(=O)c2sccc2-n2cccc2)cc1 | -27 | –

Structure (SMILES) | activity change, negative = inhibition [%] | Potency
CCc1ccc(S(=O)(=O)n2ccnc2)cc1 | -16.2 | –
O=C(NCCCN1CCOCC1)c1cc(-c2ccc(Cl)cc2)on1 | -12.8 | –
COc1cccc(Cn2c(CNS(=O)(=O)c3ccc(Cl)s3)nc3cccnc32)c1 | -25.2 | –
COc1ccc(-c2noc(CCC(=O)N(C)c3ccccc3C)n2)cc1 | -3.42 | –
COc1ccc(OC)c(-n2c(-c3ccn[nH]3)n[nH]c2=S)c1 | – | 50.1 µM (active)
Cc1ccc(-c2cn3c(n2)sc2cc(C(=O)NCCCc4ccccc4)ccc23)cc1 | -4.28 | –
CC1CCCC(C)N1C(=O)CN1CCN(c2nc(-c3ccc(F)cc3)cs2)CC1 (stereo not drawn) | – | 79.4 µM (active)
COc1cc(/C=C/C(=O)OCC(=O)N2CCOCC2)ccc1OCC#N | – | 50.1 µM (active)
C#CCOCCOCCOCCNc1nc(N2CCN(C(=O)Cn3cc(CCO)nn3)CC2)nc(N2CCN(C(=O)[C@H](CCCCN)n3cc(CCCC)nn3)CC2)n1 | -18.8 | –
CN(Cc1ccccc1)C(=O)CCS(=O)(=O)c1cc(Br)cc2c1N(C(=O)C1CC1)CC2 | -17.8 | –
CSc1nnc(SCc2nc3sc(C(=O)O)c(C)c3c(=O)[nH]2)s1 | – | 12.6 µM (active)
COc1ccc(N2CCN(C(=O)CSCc3nc(-c4ccccc4Cl)oc3C)CC2)cc1 | – | 50.1 µM (active)
COc1ccc(N(C)C(=O)C2CCN(S(=O)(=O)c3cc(Br)cc4c3N(C(C)=O)CC4)CC2)cc1 | – | inactive
COc1ccc(-c2nc3ccccc3o2)cc1NC(=O)c1cc([N+](=O)[O-])ccc1N1CCOCC1 | -3.73 | –
COc1cccc(N=C2SC(C(=O)Nc3cccc(Cl)c3)CC(=O)N2C)c1 (stereo not drawn) | -17 | –
O=C(N/N=C/c1cccc(Br)c1)c1ccc(N2CCCC2=O)cc1 | – | 56.2 µM (active)
Cc1[nH]c2ccc(S(N)(=O)=O)cc2c1C | -20.5 | –
COc1ccccc1CNC(=O)CCCCn1c(=O)c2ccccc2n(CC(=O)Nc2cc(Cl)ccc2C)c1=O | -10.9 | –
Cc1ccc(-n2c3nc(=O)[nH]c(=O)c-3cc3c(Cl)cccc32)cc1 | -12.4 | –
NC(=O)C1CCN(Cc2nc3c(Br)cc(Br)cc3c(=O)[nH]2)CC1 | – | 3.16 µM (active)
Cc1ccc(NC(=O)c2cn3c4c(ccc(Cl)c4c2=O)OC(C)C3)cc1C (stereo not drawn) | -5.28 | –
CCOc1ccccc1CNCc1c(C(=O)O)c(C)n(Cc2ccc(C)cc2)c1C | -13.4 | –
